The campaign covered roughly 5,500 compounds. About 2,000 (36%) were called active. Roughly 18% stayed inconclusive and do not appear here. Cut-off read from the data, not from the text of the source: active = normalized growth mostly below about 0.91 (no sharp cut-off); inconclusive = no clear call, values can overlap the other calls; inactive = mostly above about 0.92. Some of the results follow.
Test: chemical genetic growth profiling, strain panel (AID 1159580);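 note: tested at 20 µM; growth read once vehicle control cultures reached saturation at 30 °C; 1 = growth at the plate median or of vehicle wells; lower values mean less growth of the strain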
Settings: S. cerevisiae deletion strains, growth OD
[1] = locus YAL040C, strain CLN3, stronger effect = lower value
[2] = locus YCL061C, strain MRC1 (second series), stronger effect = lower value
[3] = locus YER002W, strain NOP16, stronger effect = lower value
[4] = locus YGR078C, strain PAC10, stronger effect = lower value
[5] = locus YGR229C, strain SMI1, stronger effect = lower value
[6] = locus YJR075W, strain HOC1, stronger effect = lower value
[7] = locus YNL175C, strain NOP13, stronger effect = lower value
[8] = locus YNL197C, strain WHI3, stronger effect = lower value
[9] = locus YNL224C, strain SQS1, stronger effect = lower value
[10] = locus YNL322C, strain KRE1, stronger effect = lower value
[11] = locus YOR083W, strain WHI5 (second series), stronger effect = lower value

Measured: normalized growth

NCCNC(=O)Cc1ccc(NC(=O)Cc2ccc(Nc3ncnc4c3ncn4[C@@H]3O[C@H](CO)[C@H](O)C3O)cc2)cc1 (some centres undefined)
inactive: [1] 1.01 | [2] 0.999 | [3] 0.999 | [4] 1.01 | [5] 1.03 | [6] 1 | locus YMR263W, strain SAP30, stronger effect = lower value 1.01 | [7] 1.01 | [8] 1.02 | [9] 0.994 | [10] 1 | [11] 1.02

COC(=O)N1CCN(C(=O)Cc2ccc(Cl)c(Cl)c2)C(CN2CCCC2)C1 (centres undefined)
inactive: [1] 0.997 | [2] 1.01 | locus YDR150W, strain NUM1, stronger effect = lower value 1 | locus YDR363W, strain ESC2, stronger effect = lower value 1 | [3] 0.995 | [4] 1 | [5] 0.982 | [6] 1.01 | locus YMR307W, strain GAS1, stronger effect = lower value 1 | locus YNL128W, strain TEP1, stronger effect = lower value 1.01 | locus YNL153C, strain GIM3, stronger effect = lower value 1 | [7] 1.01 | [8] 1.04 | [9] 1 | [10] 1.01 | [11] 1.05 | locus YPL241C, strain CIN2, stronger effect = lower value 1

Cc1nc(-c2ccc(C(F)(F)F)cn2)[nH]c(=O)c1Cl
inactive: locus YAR019C, strain CDC15, stronger effect = lower value 0.899 | locus YBL105C, strain PKC1, stronger effect = lower value 0.932 | locus YBR135W, strain CKS1, stronger effect = lower value 0.916 | locus YBR136W, strain MEC1, stronger effect = lower value 0.922 | locus YBR160W, strain CDC28, stronger effect = lower value 0.922 | locus YDL017W, strain CDC7, stronger effect = lower value 0.938 | locus YDL028C, strain MPS1, stronger effect = lower value 0.909 | locus YDL101C, strain DUN1, stronger effect = lower value 0.939 | locus YDL108W, strain KIN28, stronger effect = lower value 0.921 | locus YDL132W, strain cdc53, stronger effect = lower value 0.905 | locus YDL214C, strain PRR2, stronger effect = lower value 0.86 | locus YDR052C, strain DBF4, stronger effect = lower value 0.943 | locus YDR054C, strain cdc34, stronger effect = lower value 0.887 | locus YDR226W, strain ADK1, stronger effect = lower value 0.924 | locus YDR477W, strain SNF1, stronger effect = lower value 0.833 | locus YER123W, strain YCK3, stronger effect = lower value 0.692 | locus YER133W, strain GLC7, stronger effect = lower value 0.831 | locus YFL009W, strain cdc4, stronger effect = lower value 0.896 | locus YFL029C, strain CAK1, stronger effect = lower value 0.901 | locus YFR003C, strain YPI1, stronger effect = lower value 0.929 | locus YFR019W, strain FAB1, stronger effect = lower value 0.908 | locus YFR028C, strain CDC14, stronger effect = lower value 0.918 | locus YGR040W, strain KSS1, stronger effect = lower value 0.834 | locus YGR052W, strain FMP48, stronger effect = lower value 0.815 | locus YGR092W, strain DBF2, stronger effect = lower value 0.689 | locus YHR079C, strain IRE1, stronger effect = lower value 0.639 | locus YHR082C, strain KSP1, stronger effect = lower value 0.945 | locus YHR205W, strain SCH9, stronger effect = lower value 0.978 | locus YIL147C, strain SLN1, stronger effect = lower value 0.919 | locus YJL095W, strain BCK1, stronger effect = lower value 0.675 | locus YJL128C, strain PBS2, stronger effect = lower value 0.928 | locus YJL157C, strain FAR1, stronger effect = lower value 0.813 | locus YJR016C, strain ILV3, stronger effect = lower value 0.924 | locus YJR066W, strain TOR1 (second series), stronger effect = lower value 0.769 | locus YJR066W, strain TOR1, stronger effect = lower value 0.848 | locus YKL048C, strain ELM1, stronger effect = lower value 0.927 | locus YKL067W, strain YNK1, stronger effect = lower value 0.857 | locus YKL101W, strain HSL1, stronger effect = lower value 0.88 | locus YKL193C, strain SDS22, stronger effect = lower value 0.903 | locus YKL203C, strain TOR2, stronger effect = lower value 0.886 | locus YLR133W, strain CKI1, stronger effect = lower value 0.857 | locus YLR403W, strain SFP1, stronger effect = lower value 0.809 | locus YML070W, strain DAK1, stronger effect = lower value 0.825 | locus YMR001C, strain CDC5, stronger effect = lower value 0.914 | locus YMR205C, strain PFK2 (second series), stronger effect = lower value 0.859 | locus YMR277W, strain FCP1, stronger effect = lower value 0.893 | locus YNL006W, strain LST8, stronger effect = lower value 0.957 | locus YNL020C, strain ARK1, stronger effect = lower value 0.853 | locus YNL161W, strain CBK1, stronger effect = lower value 0.912 | locus YNL183C, strain NPR1, stronger effect = lower value 0.696 | locus YNL207W, strain RIO2, stronger effect = lower value 0.919 | locus YNL222W, strain SSU72, stronger effect = lower value 0.905 | locus YNL307C, strain MCK1 (second series), stronger effect = lower value 0.826 | locus YOL078W, strain AVO1, stronger effect = lower value 0.896 | locus YOL136C, strain PFK27, stronger effect = lower value 0.868 | locus YOR061W, strain CKA2, stronger effect = lower value 0.858 | locus YOR119C, strain RIO1, stronger effect = lower value 0.821 | locus YOR231W, strain MKK1, stronger effect = lower value 0.685 | locus YOR329C, strain SCD5, stronger effect = lower value 0.93 | locus YPL031C, strain PHO85, stronger effect = lower value 0.787 | locus YPL153C, strain RAD53, stronger effect = lower value 0.755 | locus YPL204W, strain HRR25, stronger effect = lower value 0.777 | locus YPL209C, strain IPL1, stronger effect = lower value 0.926 | locus YPR025C, strain CCL1, stronger effect = lower value 0.923 | locus YPR106W, strain ISR1, stronger effect = lower value 0.95 | locus YPR111W, strain DBF20, stronger effect = lower value 0.937 | strain NNK1, stronger effect = lower value 0.932 | strain TSCII, stronger effect = lower value 0.888
active: locus YLR113W, strain HOG1, stronger effect = lower value 0.651 | locus YPL256C, strain CLN2, stronger effect = lower value 0.72

From PubChem BioAssay AID1159580 (chemical genetic matrix, 2015)
